Measurements as given in publication PMC5540273 (PLoS ONE, 2017).

How the values were obtained:
Conditions in all cases: concentration: 1 μM, replicates: in singlicate; n = 1
[1] = system: T1, ASK2
T1 construct: gene MAP3K6

[2] = system: AURKA
[3] = system: AURKB
[4] = system: AURKC
[5] = system: AXL
[6] = system: T2, BIKE
T2 construct: gene BMP2K

[7] = system: BLK
[8] = system: BMPR1A
[9] = system: BMPR1B
[10] = system: BMPR2
[11] = system: BMX
[12] = system: BRAF
[13] = system: T3, BRK
T3 construct: gene PTK6

[14] = system: BRSK1
[15] = system: BRSK2
[16] = system: BTK
[17] = system: BUB1
[18] = system: CAMK1B
[19] = system: CAMK1D
[20] = system: CAMK1G
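Also: KINOMEscan kinase panel screen.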

| SMILES | %Inh [1] [%] | %Inh [2] [%] | %Inh [3] [%] | %Inh [4] [%] | %Inh [5] [%] | %Inh [6] [%] | %Inh [7] [%] | %Inh [8] [%] | %Inh [9] [%] | %Inh [10] [%] | %Inh [11] [%] | %Inh [12] [%] | %Inh [13] [%] | %Inh [14] [%] | %Inh [15] [%] | %Inh [16] [%] | %Inh [17] [%] | %Inh [18] [%] | %Inh [19] [%] | %Inh [20] [%] |
| --- | --- | --- | --- | --- | --- | --- | --- | --- | --- | --- | --- | --- | --- | --- | --- | --- | --- | --- | --- | --- |
| Nc1ncnc2c1nc(-c1ccccc1)n2-c1ccccc1 [SKF-97293] | 29 | 24 | 47 | 0 | 14 | 4 | 0 | 8 | 17 | 46 | 15 | 6 | 1 | 15 | 27 | 0 | 46 | 6 | 8 | 0 |
| C[C@@H](Oc1cc(-n2cnc3cc(-c4ccnc(NCCS(C)(=O)=O)c4)ccc32)sc1C(N)=O)c1ccccc1Cl [GSK907232] | 7 | 0 | 27 | 65 | 91 | 97.7 | 30 | 21 | 0 | 0 | 23 | 0 | 20 | 55 | 78 | 0 | 31 | 31 | 15 | 13 |
| COc1cccc(C2=C(Nc3ccc(Cl)c(C(=O)O)c3)C(=O)NC2=O)c1 [SB-390769] | 100 | 0 | 39 | 23 | 3 | 16 | 10 | 0 | 0 | 100 | 0 | 13 | 38 | 0 | 0 | 25 | 44 | 28 | 0 | 0 |
| Cn1cc(-c2ccc3c(c2)CCN3C(=O)Cc2cccc(Cl)c2)c2c(N)ncnc21 [GSK2606590] | 19 | 23 | 89 | 65 | 96.3 | 18 | 69 | 0 | 0 | 4 | 4 | 11 | 56 | 7 | 0 | 0 | 0 | 0 | 32 | 25 |
| Nc1n[nH]c2cnc(-c3ccccc3)cc12 [SB-642124] | 0 | 4 | 32 | 100 | 0 | 99.4 | 0 | 0 | 53 | 33 | 5 | 7 | 19 | 13 | 7 | 0 | 44 | 8 | 0 | 10 |
| O=C(Nc1n[nH]c2cc(-c3ccoc3)ccc12)C1CC1 [SB-738481] | 5 | 23 | 20 | 19 | 37 | 35 | 0 | 11 | 21 | 60 | 16 | 0 | 0 | 11 | 0 | 0 | 0 | 0 | 0 | 0 |
| Oc1cc(Nc2ccnc3cc(I)ccc23)ccc1F [GW552771] | 4 | 0 | 8 | 8 | 3 | 5 | 80 | 56 | 99.9 | 6 | 15 | 79 | 28 | 11 | 0 | 7 | 57 | 37 | 8 | 0 |
| COc1cc(Nc2nccc(N3CCC(NC(=O)c4cc5ccccc5s4)C3)n2)cc(OC)c1OC (stereo not shown) [GSK1379760] | 100 | 59 | 68 | 86 | 14 | 70 | 100 | 0 | 0 | 13 | 1 | 4 | 11 | 0 | 4 | 67 | 26 | 49 | 14 | 18 |
| Nc1ncc(-c2cccnc2)c2scc(-c3ccc4c(c3)CCN4C(=O)Cc3ccccc3)c12 [GSK683281] | 10 | 25 | 70 | 70 | 89 | 16 | 82 | 6 | 0 | 3 | 20 | 0 | 68 | 27 | 0 | 0 | 0 | 0 | 22 | 21 |
| CN(C)Cc1ccc(-c2ccc3c(Nc4ccc(Oc5ccccn5)cc4)ccnc3c2)o1 [GW567148] | 0 | 0 | 81 | 51 | 2 | 17 | 91.5 | 0 | 0 | 28 | 12 | 1 | 95.2 | 0 | 0 | 74 | 0 | 0 | 0 | 0 |
| COc1cccc(NC(=O)NC2CCN(c3ccnc(Nc4cc(OC)c(OC)c(OC)c4)n3)C2)c1 (stereo not shown) [GSK1379763] | 11 | 75 | 55 | 89 | 13 | 78 | 0 | 0 | 0 | 8 | 2 | 5 | 0 | 0 | 0 | 0 | 18 | 35 | 4 | 17 |
| CCn1c(-c2nonc2N)nc2c(C#CC(C)(C)O)nc(OC[C@H](N)c3ccccc3)cc21 [GSK943949] | 0 | 37 | 0 | 4 | 13 | 19 | 0 | 0 | 9 | 1 | 2 | 42 | 0 | 0 | 50 | 0 | 13 | 0 | 10 | 0 |
| O=C(Nc1cccc(Oc2ccc3nc(NC(=O)C4CC4)cn3n2)c1)c1ccccc1C(F)(F)F | 0 | 89 | 92.8 | 77 | 75 | 79 | 25 | 0 | 0 | 0 | 0 | 65 | 0 | 6 | 0 | 16 | 0 | 0 | 3 | 0 |
| Cn1cc(-c2ccc3c(c2)CCN3C(=O)Cc2cccc(F)c2)c2c(N)ncnc21 [GSK2603358] | 0 | 20 | 95.5 | 47 | 83 | 10 | 50 | 0 | 0 | 3 | 0 | 4 | 26 | 14 | 67 | 0 | 52 | 34 | 74 | 11 |
| O=C(Nc1cccc(-c2nn3ncccc3c2-c2ccnc(Nc3ccccc3)n2)c1)c1c(F)cccc1F [GSK198271] | 6 | 65 | 32 | 64 | 100 | 16 | 97.5 | 0 | 0 | 0 | 89 | 90.9 | 94.5 | 4 | 0 | 99.4 | 32 | 9 | 25 | 11 |
| Cc1ccc(C(=O)Nc2ccc(Nc3ccnc4cc(-c5nccs5)ccc34)cc2O)cc1.Cl [GW494702] | 0 | 100 | 91.3 | 61 | 9 | 9 | 97 | 0 | 0 | 12 | 18 | 1 | 38 | 0 | 0 | 100 | 35 | 8 | 0 | 15 |
| C[C@@H]1CC[C@@H](C(=O)Nc2ccccc2)CN1c1cc(-c2ccc3c(N)n[nH]c3c2)nc(N)n1 [GSK2286062] | 2 | 4 | 16 | 26 | 0 | 9 | 0 | 0 | 0 | 0 | 24 | 0 | 3 | 0 | 0 | 0 | 16 | 0 | 23 | 6 |
| Clc1ccc(-c2nn3ncccc3c2-c2ccnc(Nc3ccc4c(c3)OCCO4)n2)cc1 [GW829116] | 0 | 18 | 0 | 0 | 0 | 0 | 48 | 0 | 0 | 0 | 0 | 52 | 0 | 0 | 0 | 0 | 93.1 | 0 | 0 | 0 |
| Cl.c1ccc(-c2ccc3c(Nc4ccc5[nH]ccc5c4)ccnc3c2)nc1 [GW440138] | 0 | 8 | 0 | 1 | 0 | 2 | 70 | 0 | 5 | 26 | 5 | 0 | 28 | 0 | 0 | 0 | 64 | 11 | 0 | 0 |
| COc1cc(Nc2nccc(N3CCC(NC(=O)Nc4cccc(C(C)=O)c4)C3)n2)cc(OC)c1OC (stereo not shown) [GSK1379753] | 0 | 83 | 57 | 77 | 0 | 74 | 9 | 0 | 0 | 9 | 1 | 0 | 8 | 5 | 0 | 0 | 31 | 0 | 20 | 0 |
